For 15 sequences, sensor-assay potency score (higher = more potent) results are on record in the OligoGym collection.
Also: reference of the scale not given here.

For the first assay, the target named is BEST2. The assay can be described thus: pooled miR-30 sensor sort-seq; sequence = guide strand. Conditions: shRNA.
TGGAACTGCATGTCTTCTTTGG registered a sensor-assay potency score (higher = more potent) of -0.925.

With TAGTGAAAGAGCATTCCACATT, the sensor-assay potency score (higher = more potent) was -0.946. Same read-out and setting: under AAGCGCTTGAACACCGCGGTGC stands 0.183.

For another assay, the target named is BIRC8. The description is as above. Conditions: shRNA.
For TTTACAAAGCTTCTCCTCTTGC, the sensor-assay potency score (higher = more potent) is -0.189.

Sequence TGCAACAAGAACCTCAAGCGTT showed a sensor-assay potency score (higher = more potent) of -0.815. Same read-out and setting: under TTTCTTGGTAGTTTGTACCAGA stands -0.312; under TAGATCTGCAACAAGAACCTCA, 0.199.

With TTCTTTTAGTTAGTGATGGTGT, the sensor-assay potency score (higher = more potent) came out at 0.0164.

For the sequence TTGCTTGAAATCAATAACCGCG, the sensor-assay potency score (higher = more potent) was 0.0701.

In turn, TAGTTTGTACCAGAGCTCCCTC displayed a sensor-assay potency score (higher = more potent) of -0.717. TCGTATAGCTTCTTGTAGCATA yielded a sensor-assay potency score (higher = more potent) of -0.43. The same measure, in the same setting: in the case of TTGAAATCAATAACCGCGCTGC it was 1.02; in that of TCTTCTAGCAGATATTTGCAAC, -1.19. On the same count and under the same terms, under TTTCTGTAGTGTCTTTCTGAGC stands -1.49; under TTGTTAACGGAGTACATCCATG, -1.22.
